Rows were chosen to be rich in hits. Some 8.3% of all compounds tested hit in one or more screens of this group.
SW480 rerep – induces DNA re-replication in SW480 colon adenocarcinoma cells | Potency, µM (doses to about 46.1 µM), most hits filed as activators | SW480 DNA re-replication, Hoechst DNA content imaging, 48 h | actives 1.8% (n = 340,000); also: nearly all actives have a fitted effect of over 55% in size
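Readout is total intensity of Hoechst-stained nuclei, excited at 405 nm and collected at 500-530 nm. Compound treatment lasted 48 hr at 37 C in 5% CO2 before staining.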
Giardia kill – Giardia lamblia killing. Giardia lamblia trophozoite viability. activity change, % at 7.66 µM, hits read low. actives 0.15% (n = 340,000). AID 540267; in the data active = activity change below about -80%; inconclusive = between about -30% and that limit;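 also: parasites exposed to compound for two days anaerobically before the ATP read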
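Luminescent ATP signal served as the viability read-out, measured 15-30 min after adding ATP detection reagent to trophozoites that had been incubated with compounds for 48 hrs at 37 deg C anaerobically at 100 cells/well.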
BCR signal inh – inhibitors of chronic active B-cell receptor signaling; ABC-DLBCL IkBa-CBG/CBR reporter, luminescence ratio, 4 h; Potency, µM (top dose mostly 46.1 µM), usual class: inhibitors; actives 0.05% (n = 340,000); active = well fitted inhibition curve with a large enough effect in the signal ratio, with a control signal flat, not every such curve was filed as active; inconclusive = small, poorly fitted or top-dose-only effect, or effect the other way, or a change in a side signal; the % refers to the signal ratio
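Doxycycline induced both beetle luciferases in TMD8 lymphoma cells; IKK-driven degradation limits the IkappaBalpha-fused green signal, while red luminescence normalises for cell number and nonspecific effects. Compounds tested up to 46 uM, 4 hrs.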
MCF10A rerep – DNA re-replication induction in MCF 10a cells; MCF 10A DNA re-replication, Hoechst nuclear intensity, 48 h; Potency, µM (titrated, usually from 46.1 µM), actives largely listed as activators; actives 2.9% (n = 350,000); also: nearly all actives have a fitted effect of over 50% in size
Gal4-VP16 FLuc – Gal4-VP16 reporter inhibition counter-screen | Potency, µM (series often up to 53.6 µM), actives largely listed as inhibitors | actives 3.5% (n = 310,000) | Drosophila S2 Gal4-VP16 UAS-luciferase, luminescence, 20 h;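 also: Gal4-VP16 expression switched on by copper sulfate through the metallothionein promoter; nearly all actives have a fitted effect of over 50% in size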
RORg inh – blocks mouse ROR gamma transcriptional activity. P51450. Drosophila S2 Gal4-RORgamma UAS-luciferase reporter, 20 h. Potency, µM (doses to about 53.6 µM), hits mostly inhibitors. actives 5.4% (n = 310,000). AID 2551; also: nearly all actives have a fitted effect of over 60% in size
Target sequence (P51450 whole entry, looked up, the tested form may be a part): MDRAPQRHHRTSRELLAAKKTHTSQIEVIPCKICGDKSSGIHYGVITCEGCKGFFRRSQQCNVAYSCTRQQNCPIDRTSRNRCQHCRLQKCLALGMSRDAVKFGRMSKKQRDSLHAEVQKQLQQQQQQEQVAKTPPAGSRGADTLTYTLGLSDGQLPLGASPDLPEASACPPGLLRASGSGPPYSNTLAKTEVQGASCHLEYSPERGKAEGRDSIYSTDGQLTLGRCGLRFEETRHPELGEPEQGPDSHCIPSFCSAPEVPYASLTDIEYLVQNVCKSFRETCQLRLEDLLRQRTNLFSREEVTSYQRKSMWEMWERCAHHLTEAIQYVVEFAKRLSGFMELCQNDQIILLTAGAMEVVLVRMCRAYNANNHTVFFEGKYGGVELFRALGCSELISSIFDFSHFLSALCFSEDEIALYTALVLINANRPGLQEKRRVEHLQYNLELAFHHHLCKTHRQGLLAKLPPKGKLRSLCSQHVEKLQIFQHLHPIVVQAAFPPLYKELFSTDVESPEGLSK
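In this cell-based reporter format, copper sulfate (700 uM final) drives Gal4–ROR gamma fusion expression from a metallothionein promoter in Drosophila Schneider cells; compounds preincubated 1 hr, reporter read after 20 hr at ambient temperature.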
Of the large screens only hits and unclear results are named; the others gave an inactive call. Unless noted, calls follow the shape of the dose curve; as a rule, active = well fitted curve in the direction sought with a large enough effect; inconclusive = small, poorly fitted or top-dose-only effect, or another doubt; inactive = no such curve, though single readings can be large; an effect the other way counts as inactive or inconclusive.

COc1ccc2c(=O)c(Oc3ccc(C(=O)O)cc3)c(C(F)(F)F)oc2c1	BCR signal inh inconclusive, Gal4-VP16 FLuc 13µM, RORg inh inconclusive
O=C(Cc1ccc(Cl)cc1)Nc1ccc(Cl)cn1	BCR signal inh inconclusive
O=C(Nc1cc(Cl)cc(Cl)c1)C1CCC(=O)N1Cc1ccccc1Cl (stereo not drawn)	BCR signal inh inconclusive, MCF10A rerep inconclusive, Gal4-VP16 FLuc 16µM, RORg inh inconclusive
COc1ccc(S(=O)(=O)Oc2cccc(/C=N/N=C3/NC(=O)C(CC(=O)O)S3)c2)cc1 (stereo not drawn)	SW480 rerep 6.51µM
CCC(=O)NC(c1cccs1)c1cc(Cl)c2cccnc2c1O (stereo not drawn)	SW480 rerep inconclusive
O=C(CSc1nn(-c2ccccc2)c(=S)s1)Nn1cnnc1	none
COC(=O)Nc1ccc(S(=O)(=O)NCc2ccccn2)cc1	BCR signal inh inconclusive, MCF10A rerep inconclusive
O=C(NCc1n[nH]c(=S)n1-c1ccccc1Cl)c1ccc(S(=O)(=O)N2CCCCC2)cc1	none
CCOC(=O)c1cnc2ccc(C)cc2c1Nc1ccc(N2CCOCC2)cc1	BCR signal inh inconclusive, MCF10A rerep 21µM, Gal4-VP16 FLuc inconclusive, RORg inh inconclusive
Nc1c(C(=O)NC2CCCC2)c2nc3ccccc3nc2n1/N=C/c1cccnc1	SW480 rerep inconclusive, MCF10A rerep 4.1µM (no result: BCR signal inh, Gal4-VP16 FLuc, RORg inh)
COc1ccc(/C(C)=N/NC(=O)CNC(=O)c2ccco2)cc1	none
S=c1[nH]nc(CCc2ccccc2)n1Cc1ccccc1	Gal4-VP16 FLuc 5µM, RORg inh 2.2µM
CN(c1ccccc1C(=O)O)S(C)(=O)=O	none
O=C1CCC(C(=O)N2CCCCO2)CN1Cc1ccc(Cl)cc1 (stereo not drawn)	none
CCOc1ccc(-c2nnc(NC(=O)CCCOc3cccc(C)c3)o2)cc1	MCF10A rerep inconclusive, Gal4-VP16 FLuc inconclusive, RORg inh 6.3µM
Oc1cccc(Nc2nc(O)c(/C=C3\C=Nc4ccccc43)s2)c1	SW480 rerep inconclusive, BCR signal inh inconclusive, MCF10A rerep inconclusive, Gal4-VP16 FLuc inconclusive, RORg inh inconclusive
Cc1cc(N2CCC(C)CC2)c(F)cc1[N+](=O)[O-]	none
Cc1cc(C(=O)NCC(=O)Nc2ccc(F)c(F)c2)c(C)o1	none (no result: Gal4-VP16 FLuc, RORg inh)
CC(=O)Nc1ccc2nc(NC(=O)c3cccs3)sc2c1	BCR signal inh inconclusive
COC(=O)CSC1=NS(=O)(=O)c2ccccc21	SW480 rerep inconclusive, BCR signal inh inconclusive, MCF10A rerep 13µM (no result: Gal4-VP16 FLuc)
S=C(Nc1ccc(Oc2ccccc2)cc1)NC1CCCCCC1	BCR signal inh inconclusive, MCF10A rerep 14.6µM, Gal4-VP16 FLuc 3.16µM, RORg inh 1.78µM
Cc1cc(N/N=C/c2ccc(O)cc2O)nc(-c2ccccc2O)n1	SW480 rerep inconclusive, Giardia kill inconclusive, BCR signal inh inconclusive, MCF10A rerep inconclusive
O=P1(O)OP(=O)(O)OP(=O)(O)O1.[Al]	none (no result: SW480 rerep, Giardia kill, BCR signal inh, MCF10A rerep)
CC1(C)SC2c3ccccc3C(=O)N2[C@@H]1C(=O)NC1CC1 (stereo partly drawn)	none
CC(C)CO/N=C1/C[C@@H](O)[C@@H](O)[C@@H]2[C@@H]3C(=O)N([C@@H](C)c4ccccc4)C(=O)[C@H]3CC[C@@H]12	none (no result: SW480 rerep, Giardia kill, BCR signal inh, MCF10A rerep)
CC(C)(C)N=C1NN=C(c2ccc(Cl)cc2)CS1	BCR signal inh inconclusive, Gal4-VP16 FLuc inconclusive, RORg inh 7.1µM
CCOC(=O)c1[nH]c(C)c(C(=O)Nc2ccc(C)c(C)c2)c1C	SW480 rerep inconclusive, RORg inh inconclusive
O=C(COC(=O)c1cccc(Br)c1)NC(=O)NC1CCCC1	MCF10A rerep 0.461µM (no result: Gal4-VP16 FLuc, RORg inh)
COc1cc(OC)cc(C(=O)NC(=S)N(Cc2ccccc2)C(C)C)c1	Gal4-VP16 FLuc 0.89µM, RORg inh 0.5µM
Cc1cc(C(F)(F)F)nn1Cc1n[nH]c(=S)n1Cc1ccccc1	Gal4-VP16 FLuc 6.3µM, RORg inh inconclusive
COc1ccc(C(CCNCc2ccc(F)cc2)c2ccc(F)cc2)cc1 (stereo not drawn)	MCF10A rerep 5.17µM, Gal4-VP16 FLuc inconclusive, RORg inh inconclusive (no result: SW480 rerep)
CCCCCCCCCCCC[n+]1ccc2ccccc2c1	SW480 rerep inconclusive, Gal4-VP16 FLuc 5µM, RORg inh inconclusive (no result: Giardia kill, BCR signal inh)
O=C(Cc1ccc(-c2ccccc2)cc1)NCc1cccnc1	SW480 rerep 23.1µM, MCF10A rerep 11.6µM
CC1CC(C)CN(S(=O)(=O)c2ccc(C(=O)Nc3sccc3C(N)=O)cc2)C1 (stereo not drawn)	MCF10A rerep inconclusive, Gal4-VP16 FLuc inconclusive
C(=N\Nc1nc2ccccc2[nH]1)/c1ccccn1	SW480 rerep inconclusive, BCR signal inh inconclusive, Gal4-VP16 FLuc 1.1µM, RORg inh 0.56µM
c1ccc(-c2nc(NCc3ccco3)c3ccccc3n2)nc1	SW480 rerep 5.8µM, BCR signal inh inconclusive, MCF10A rerep inconclusive, Gal4-VP16 FLuc 2.82µM, RORg inh 1.26µM
CCOC(=O)[C@@H]1[C@H]2COc3ccccc3[C@@H]2N2C(=O)N(c3ccccc3)C(=O)[C@@]12C	RORg inh 13µM
Oc1[nH]c2ccc(Br)cc2c1N=NC(=S)Nc1ccc(F)cc1	SW480 rerep inconclusive, BCR signal inh inconclusive, Gal4-VP16 FLuc 7.9µM, RORg inh 0.79µM
CCOc1ccc(N=C2NC(=O)S/C2=C\c2ccc(N(C)C)cc2)cc1	SW480 rerep inconclusive, BCR signal inh inconclusive
Cc1ccc(C(=O)O/N=C(\N)Cc2ccc([N+](=O)[O-])cc2)c(Cl)c1	SW480 rerep inconclusive, MCF10A rerep 18µM
Cc1cc(S(=O)(=O)N2CCN(c3c(C)cccc3C)CC2)ccc1F	BCR signal inh inconclusive
CCOc1ccc(C(O)(c2ccccc2)C(CN2CCCC2)c2ccccc2)cc1 (stereo not drawn)	SW480 rerep 20.6µM
O=C(Cc1ccc(-c2ccccc2)cc1)NCc1ccccc1	SW480 rerep 1.3µM, BCR signal inh inconclusive, MCF10A rerep 0.116µM
COc1ccc(OC(=O)Cc2cccc3ccccc23)cc1	BCR signal inh inconclusive

Compound activity from PubChem.
